# Bioassay records from PubChem BioAssay.
# Pf growth 48h: P. falciparum growth inhibition at 48 hours (one generation); P. falciparum luciferase growth in erythrocytes, 48 h; Potency, µM (series often up to 28.7 µM), actives largely listed as inhibitors; actives 5.9% (n = 310,000)
#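 Cell-based growth assay: transgenic P. falciparum expressing firefly luciferase, cultured in red cells within RPMI 1640 containing 0.5% w/v Albumax, 24 mM bicarbonate and gentamycin. A drop in luciferase activity indicates inhibition.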
# Pf growth 96h: inhibits malaria parasite growth, 96 h. P. falciparum luciferase reporter growth, 96 h. Potency, µM (highest dose often 28.7 µM), most hits filed as inhibitors. actives 6.9% (n = 320,000)
#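 Luminescence readout: decreased luciferase signal marks inhibited growth of reporter-expressing P. falciparum in infected red cells (2% hematocrit, 0.05% parasitemia final), exposed to compound two generations (96 h, 37 C, 5% CO2).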
# CHX counter: affects cycloheximide protein synthesis inhibition readout, counter-screen. cell reporter, cycloheximide protein synthesis inhibition counterscreen. max response, %. actives 12% (n = 300,000). AID 2314; in the data active = max response mostly above about 13%, no sharp cut-off; inactive = mostly below about 14%; also: read at 38.3 µM for the half of the compounds with a filed dose
# SARS PLpro yeast: inhibitors of SARS-CoV papain-like protease in yeast; AID 485353; Potency, µM (top dose mostly 32.9 µM), actives largely listed as activators; actives 0.19% (n = 330,000); S. cerevisiae expressing SARS-CoV PLpro, growth rescue; calls by dose curve; also: nearly all actives have a fitted effect of over 55% in size
# Shiga inhibitor: blocks Shiga toxin action in Vero cells | AID 2315 | inhibition, % at 38.7 µM | actives 9.2% (n = 290,000) | Vero cells, Shiga toxin protein synthesis inhibition reporter; in the data active = inhibition mostly above about 28%, no sharp cut-off; inactive = mostly below about 43%
# NS1 inh: blocks influenza NS1 protein function; actives 0.4% (n = 270,000); AID 2326; Potency, µM (doses to about 46.1 µM); calls by dose curve; also: actives are rising curves; nearly all actives have a fitted effect of over 50% in size
#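 A cell-based growth assay was used: compounds that relieve NS1-induced slow growth of budding yeast raise OD600. Assay medium was yeast nitrogen base with ammonium sulphate and -URA supplement, pH 6.0, with 2% galactose.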
# Hits are given with their value; - = inactive; ? = inconclusive; . = no result given. Only some compounds are listed: those with a hit (about 21% of all), similar ones and a draw of the others. Unless noted, calls follow the shape of the dose curve; as a rule, active = well fitted inhibition curve with a large enough effect; inconclusive = small, poorly fitted or top-dose-only effect, or another doubt; inactive = no such curve, though single readings can be large or run the other way.
SMILES,Pf growth 48h,Pf growth 96h,CHX counter,SARS PLpro yeast,Shiga inhibitor,NS1 inh
CC(C)c1ccc(-c2cc(C(=O)N3N=C(C(F)F)CC3(O)C(F)F)c3ccccc3n2)cc1 (stereo not given),?,.,23,-,83,-
Cc1nc2c(ccc3c([N+](=O)[O-])cccc32)c(C)c1C,-,-,37,-,-,.
O=C(NCC1CCOCC1)C1CCC(=O)N(Cc2cccc(C(F)(F)F)c2)C1 (stereo not given),-,?,-,-,-,-
CC(NC(=O)[C@@H](NC(=O)[C@@H]1Cc2ccccc2CN1)C(C)C)c1ccccc1 (stereo not given in full),-,-,-,-,-,-
CCc1ccc(OC)c(-c2csc(N)n2)c1,-,11.7µM,-,-,-,-
CN(CC(=O)Nc1ccc(N2CCOCC2)cc1)C(=O)CCc1cc(C(C)(C)C)c(O)c(C(C)(C)C)c1,3.3µM,9.3µM,.,-,.,.
O=C1CCCN1CCCNc1ncnc2c1cnn2-c1ccc(Cl)cc1,-,-,27.6,-,28.5,-
O=C(OCC(=O)c1c[nH]c2ccccc12)c1cc(Br)ccc1O,-,-,-,-,-,.
COCC(=O)OCC(=O)Nc1cc(C)c(C)cc1[N+](=O)[O-],-,-,15.5,-,-,-
CCOc1ccc(Nc2nc(N)c3ccccc3n2)cc1,?,?,-,-,-,-
COC(=O)CC/C(=N/Nc1ccc(Cl)c(Cl)c1)C(=O)OC,-,-,-,-,-,.
Cc1ccc(NC(=O)CN2CCN(S(=O)(=O)c3ccc(F)cc3)CC2)cc1C,?,?,.,-,.,.
COc1ccc(Cc2nc3c4c(ncn3n2)Oc2ccc3ccccc3c2C4c2ccc(OC)c(OC)c2)cc1 (stereo not given),1.7µM,?,-,-,-,-
COc1ccc(-c2c(C)nn3c(N)c(-c4ccccc4)cnc23)cc1OC,?,-,18,-,-,-
Cc1cc(C)c(C2=NOC3C4CCC(C4)C23)c(C)c1 (stereo not given),-,-,-,-,-,-
CCc1nnc(NC(=O)CCC(=O)N2CCN(c3cccc(Cl)c3)CC2)s1,-,-,-,-,-,-
Cc1ccc(CNS(=O)(=O)c2c(N)n(C)c(=O)n(C)c2=O)cc1,-,-,-,-,-,-
Nc1nonc1-n1nnc(C(=O)N/N=C/c2ccoc2)c1-c1ccccc1,-,?,-,-,-,-
CCCCCCCCC(=O)N/N=C/c1ccccn1,?,-,-,-,-,-
N#Cc1cc([N+](=O)[O-])ccc1NC(=O)CSc1n[nH]c(=O)[nH]c1=O,.,.,.,-,.,.
CC(C)C(NC(=O)CN1C(=O)c2ccccc2C1=O)c1ccccc1 (stereo not given),-,-,-,-,-,-
O=C(CNC(=O)c1ccc2ccccc2c1)NCc1ccc(F)cc1,-,-,-,-,-,-
CCC(C)n1c(SCC(=O)/C(C#N)=C(\C)N)nc2ccccc2c1=O (stereo not given),-,9.28µM,-,-,-,-
CC1CCC2(CC1)NC(=O)N(CC(=O)Nc1ccc3c(c1)OCCO3)C2=O (stereo not given),-,-,41.2,-,70.6,.
CCOC(=O)c1sc(NC(=O)c2sccc2C)cc1C,.,-,63,-,70,-
SMILES,Pf growth 48h,Pf growth 96h,CHX counter,SARS PLpro yeast,Shiga inhibitor,NS1 inh
COc1cccc(-c2cc3nc4c(c(NCC(C)(C)CN(C)C)n3n2)CCCC4)c1,-,-,-,-,-,-
Cc1ccc(Cn2c(C(=O)NCCCN3CCOCC3)cc3sccc32)cc1,11.7µM,-,-,-,-,-
O=C(CCc1nc2ccccc2s1)c1ccccc1,-,?,37.5,-,-,-
COc1ccc(-c2noc(N3CCC(C(=O)NC(C)c4ccccc4)CC3)n2)cc1 (stereo not given),?,-,-,-,-,-
O=C(NCc1cccnc1)C(=O)Nc1nc2ccccc2s1,-,-,38.8,-,93.4,.
O=C(CN1C(=O)S/C(=C\c2ccc(F)cc2)C1=O)Nc1cccc(S(=O)(=O)NCc2ccco2)c1,?,?,66.9,-,138.0,?
Cc1cccc(NC(=S)NCc2cccs2)c1C,-,-,22,?,-,-
O=C1Nc2ccc(S(=O)(=O)NCc3ccccn3)c3cccc1c23,.,10.4µM,-,-,-,-
COc1ccccc1Oc1ccc(Oc2ccccc2OC)cc1,-,-,40.8,-,-,.
COc1ccc(CCNC(=O)Nc2ccc3c(c2)OCO3)cc1OC,-,?,-,-,-,-
O=C(Cc1ccccc1)Nc1cccc(-c2nc3ncccc3o2)c1,-,.,-,-,-,-
CCCn1nnc(NC(=O)c2cccc(OCC(C)C)c2)n1,-,-,39,-,71,-
Cc1cccc(C)c1OCc1cc(C(=O)N2CC3C[C@@H]4CC2C[C@H](C3)C4)no1,-,-,65,-,96,-
O=C(O)c1cc(N/N=C/c2ccc(-c3ccc(F)cc3)o2)ccc1Cl,-,-,45.6,-,152.1,-
O=C(C1=C(O)C(=O)N(c2ncccn2)C1c1cccc(Cl)c1)c1ccco1 (stereo not given),-,-,-,.,-,-
Cc1ccc(CNc2cnn(C34CC5CC(CC(C5)C3)C4)c(=O)c2Cl)cc1,-,?,-,-,-,-
O=C(NCCCn1ccnc1)c1nn2c(C(F)(F)F)cc(-c3ccc(Br)cc3)nc2c1Cl,1.5µM,2.9µM,-,-,-,?
O=C(NC1CCCCC1)NC1C2CC3CC(C2)CC1C3 (stereo not given),-,?,-,-,-,-
CCC(C)(C)NC(=O)C(c1ccc(C)cc1)N(Cc1ccco1)C(=O)Cn1nnc2ccccc21 (stereo not given),?,-,-,-,-,-
C=CCn1c(SCC(=O)NC(=O)c2cccn2C)nc2ccccc2c1=O,3.7µM,-,-,-,-,-
O=C(NC1CCc2ccccc21)c1cc(COc2ccc(F)cc2F)on1 (stereo not given),-,-,-,-,-,-
O=C1c2ccccc2NC(c2ccc([N+](=O)[O-])cc2)N1O (stereo not given),?,-,-,?,-,-
